From PubChem BioAssay AID588819 (The Scripps Research Institute Molecular Screening Center, 2011)
About 320 (0.089%) of roughly 360,000 compounds were called active. Cut-off read from the data, not from the text of the source: active = activation above about 19% (passing the limit was not always enough); inactive = the rest. The entries come from a sample that favours actives as a whole.

target: Muscarinic acetylcholine receptor M1 (Homo sapiens) (UniProt P11229); assay: CHRM1 PAMs potentiating acetylcholine calcium signal – CHO-K1 cells, Fluo-8 calcium fluorescence, 1536-well, primary screen (AID 588819); details: CHO-K1 hM1, Fluo-8 calcium fluorescence, ACh EC20; at 3 µM; active compounds read high; 0% = ACh EC20, 100% = maximal ACh
Sequence (P11229 whole entry, looked up): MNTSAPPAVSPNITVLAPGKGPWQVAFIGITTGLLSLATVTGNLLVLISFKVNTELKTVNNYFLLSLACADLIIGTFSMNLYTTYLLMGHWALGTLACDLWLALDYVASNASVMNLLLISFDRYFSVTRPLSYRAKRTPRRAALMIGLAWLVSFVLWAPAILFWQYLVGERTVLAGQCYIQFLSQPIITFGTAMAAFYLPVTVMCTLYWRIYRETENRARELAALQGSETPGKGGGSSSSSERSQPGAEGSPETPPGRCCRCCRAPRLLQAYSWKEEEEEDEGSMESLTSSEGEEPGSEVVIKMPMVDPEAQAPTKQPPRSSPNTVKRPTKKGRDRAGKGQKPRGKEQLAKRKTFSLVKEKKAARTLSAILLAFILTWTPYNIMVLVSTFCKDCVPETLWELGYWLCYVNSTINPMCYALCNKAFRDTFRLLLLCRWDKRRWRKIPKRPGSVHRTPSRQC

| Structure (SMILES) | activation |
| --- | --- |
| CSc1nc(C)cc(SC(C(C)=O)C(=O)Nc2ccccc2)n1 (stereo not drawn) | 23.1% (active) |
| Nc1ncnc2c1ncn2[C@@H]1O[C@H](CNC(=O)[C@H](N)Cc2cccnc2)[C@@H](O)[C@H]1O | 2.46% (inactive) |
| CC(C)c1nnc(NC(=O)C2CCCN2S(=O)(=O)c2ccc(Cl)cc2)s1 (stereo not drawn) | 10.2% (inactive) |
| CNC(=O)c1nnc(Cc2ccc(Cl)cc2)o1 | 5.02% (inactive) |
| Cc1cc(C)c(S(=O)(=O)c2ccc(F)cc2C)c(=O)[nH]1 | 2.45% (inactive) |
| Cc1ccc(N(Cc2ccc(C(=O)Nc3ccccc3C(=O)NCc3ccco3)cc2)S(C)(=O)=O)cc1C | -6.42% (inactive) |
| O=C(NCc1cccnc1)C12CC3CC(CC(C3)C1)C2 | 22.9% (inactive) |
| COc1ccc(C(=O)NCC2CCCN2S(=O)(=O)c2cccs2)cc1OC (stereo not drawn) | 6.88% (inactive) |
| O=C(O)Cc1csc(NC(=O)CSc2nnnn2-c2ccc(O)cc2)n1 | 11.2% (inactive) |
| Cc1ccc(CN2CCN(c3ccccc3Cl)CC2)o1 | 5.74% (inactive) |
| COc1ccc(CNC(=O)C2CCN(S(=O)(=O)N3CCOCC3)CC2)cc1 | 5.85% (inactive) |
| Cc1ccc(-c2noc(C3CCCN(C(=O)c4cccc(Cl)c4)C3)n2)o1 (stereo not drawn) | 28.6% (active) |
| Cc1ccc(N2CC(C(=O)Nc3cc(Cl)ccc3-n3cncn3)CC2=O)cc1 (stereo not drawn) | 8.82% (inactive) |
| COc1cc2c(cc1OC)C(C(=O)NCc1ccco1)C1c3ccccc3CCN1C2=O (stereo not drawn) | 3.09% (inactive) |
| CC(Sc1ncnc2c1cnn2-c1ccccc1)C(=O)Nc1ccc(N2CCOCC2)cc1 (stereo not drawn) | 25.3% (active) |
| COC(=O)c1ccc2nc(C3CCCCC3)c(Cc3cccc(F)c3)n2c1 | 27% (active) |
| CCOCCOC(=O)C1=C(C)NC(=O)NC1c1ccc2c(c1)OCO2 (stereo not drawn) | 6.2% (inactive) |
| CSc1ccc(S(=O)(=O)NCC(=O)OCC(=O)NC2(C#N)CCCCC2)cc1[N+](=O)[O-] | 3.7% (inactive) |
| CC(Oc1ccc(F)cc1)C(=O)N1CCN(c2ncccn2)CC1 (stereo not drawn) | 0.98% (inactive) |
| Cc1nc(-c2ccc(F)cc2)c(CC(=O)Nc2cc(S(=O)(=O)N3CCCCC3)ccc2C)s1 | 14.8% (inactive) |

| Structure (SMILES) | activation |
| --- | --- |
| O=[N+]([O-])c1c(NCCO)cc(Sc2nc3ccccc3s2)c2nonc12 | 1.97% (inactive) |
| Cc1ccc(S(=O)(=O)N2C3C=CC(C3)C2C(=O)O)cc1 (stereo not drawn) | 1.95% (inactive) |
| CC(=NNC(=O)c1ccncc1)c1ccc(Cl)c(Cl)c1 | -2.62% (inactive) |
| COc1ccccc1C(=O)Nc1nc2nc(-c3ccccc3)cc(=O)n2[nH]1 | 10.9% (inactive) |
| CCCC(=O)N1CCC1(C)C(=O)NCc1ccc(SC)cc1 (stereo not drawn) | 3.92% (inactive) |
| Cc1ccccc1CSCCNC(=O)c1ccc(Cl)c(S(=O)(=O)N2CCOCC2)c1 | -5.71% (inactive) |
| CC(=O)Nc1ccc(NC(=O)C(C)OC(=O)C2CC(=O)N(CCc3ccccc3)C2)cc1 (stereo not drawn) | 4.72% (inactive) |
| NC(=O)C1CCN(Cc2nc3c(Br)cc(Br)cc3c(=O)[nH]2)CC1 | 8.06% (inactive) |
| COC(=O)c1ccc2nc(-c3ccc(OC)c(OC)c3)c(Cc3ccccc3)n2c1 | 2.75% (inactive) |
| CCN(C(=O)COC(=O)/C=C/c1nc2ccccc2s1)C1CCS(=O)(=O)C1 (stereo not drawn) | -0.52% (inactive) |
| O=c1[nH]c2ccc(S(=O)(=O)N3CCCC3)cc2[nH]1 | 2.57% (inactive) |
| Cc1ccc(S(=O)(=O)N(CCc2ccccc2)c2ccc3c(c2)C2CC3CCN2C(=O)OCc2ccccc2)cc1 (stereo not drawn) | 10.4% (inactive) |
| O=C(Cn1nc(Cc2cccnc2)c2ccccc2c1=O)NCC1COc2ccccc2O1 (stereo not drawn) | 9.27% (inactive) |
| COc1ccccc1NC(=O)C1CCCN1S(=O)(=O)c1ccc(Cl)cc1 (stereo not drawn) | 28.2% (active) |
| COc1ccc(C)cc1NC(=O)CN(C)S(=O)(=O)c1ccc2c(c1)n(C)c(=O)c(=O)n2C | 11.7% (inactive) |
| Cc1ccc(S(=O)(=O)N2CCC(C(=O)N[C@@H](C)C(=O)NCc3ccccc3)CC2)cc1 | 3.35% (inactive) |
| CCC1(CC)C(=O)C2=C3C1[C@H](C(=O)OC)C=C(C(=O)OC)C[C@H]3[C@H]1C(=O)N(Cc3ccccc3)C(=O)[C@H]1[C@H]2C (stereo partly drawn) | -6.86% (inactive) |
| Cc1ccc2nc(SCC(=O)N3CCN(c4ccccc4)CC3)nc(=O)n2c1 | 3.95% (inactive) |
| O=C1N[C@@H](Cc2ccccc2)C(=O)N2[C@H]1C[C@]1(Br)c3ccccc3N(S(=O)(=O)c3ccccc3)[C@H]21 | 7.1% (inactive) |
| CC(OC(=O)c1ccccc1OCc1ccc(Cl)cc1)C(N)=O (stereo not drawn) | -0.86% (inactive) |

| Structure (SMILES) | activation |
| --- | --- |
| CCn1c(O)c(N=NC2=NC(=O)CS2)c2cc(C)ccc21 | -1.89% (inactive) |
| Nc1nnnn1/N=C/c1cccc(Br)c1 | 11.8% (inactive) |
| CCCn1c(=O)c2c(C(F)(F)F)cc(-c3cccs3)nc2n(CCC)c1=O | 1.78% (inactive) |
| CSc1ccc(CNCCN2CCOCC2)cc1 | -5.22% (inactive) |
| Cc1ccc(-c2cc(C(=O)N/N=C/C=C/c3ccco3)c3ccccc3n2)cc1C | 21.5% (active) |
| CCCC1NC(=O)NC(C)=C1C(=O)OCC (stereo not drawn) | 3.33% (inactive) |
| Cc1ccc(NC(=O)Cn2cccc2C2=NC(c3ccccc3)CO2)c(C)c1 (stereo not drawn) | 6.3% (inactive) |
| O=C(/C=C/c1ccccc1)Nc1nnc(SCC(=O)c2ccc3ccccc3c2)s1 | 1.55% (inactive) |
| COc1ccc(NS(=O)(=O)c2ccc(NC(=O)c3ccc(N(C)S(C)(=O)=O)cc3)cc2)cc1 | 8.88% (inactive) |
| O=C(O)C1CCN(S(=O)(=O)N2CCOCC2)CC1 | 29.8% (active) |
| CCn1c(-c2cccnc2Cl)nc2cc(C)c(C)cc21 | 2.37% (inactive) |
| O=C(CCNc1n[nH]c(=O)[nH]c1=O)N/N=C\c1ccc(Br)cc1 | 17.3% (inactive) |
| O=S(=O)(Nc1ccccc1)c1ccc(NS(=O)(=O)c2cccs2)cc1 | 11.7% (inactive) |
| O=C(c1ccc(F)cc1)N1CCCC(c2nc(-c3cccs3)no2)C1 (stereo not drawn) | 6.3% (inactive) |
| Cc1nn(Cc2ccccc2)c(C)c1C(=O)NCCCN1CCCC1=O | 3.09% (inactive) |
| O=C(O)c1ccc(NN=CC2=C(N3CCOCC3)/C(=C/c3ccccc3)CC2)cc1 | 1.33% (inactive) |
| CN(C)c1ccnc2sc3c(=O)n(Cc4ccccc4)cnc3c12 | 23.4% (active) |
| Cc1cccc(N2CC(C)Cn3c2nc2c3c(=O)n(CC(=O)OCc3ccccc3)c(=O)n2C)c1 (stereo not drawn) | 6.13% (inactive) |
